High-throughput results as filed in PubChem.
Only some compounds are listed: those with a hit (about 21% of all), similar ones and a draw of the others.
ELG1 repair inh = blocks ELG1-dependent DNA repair in HEK293T cells; HEK293T ELG1-luciferase reporter, luminescence, 16 h; DNA damage induced by 5-fluorouridine; Potency, µM (highest dose often 46.1 µM), for inactives: top-dose activity change, negative = inhibition, usual class: inhibitors; actives 2.3% (n = 330,000); note: potency is the fitted concentration of half-maximal effect; nearly all actives have a fitted effect of over 55% in size
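In this reporter screen, reduction of luminescence relative to DMSO vehicle indicated activity. Compounds and 5-fluorouridine were added together to 2,000 cells per well, incubated for 16 hr at 37 °C, then developed with ONE-Glo.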
Gal4-VP16 FLuc = inhibits Gal4-VP16 luciferase reporter, ROR gamma counter-screen | Drosophila S2 Gal4-VP16 UAS-luciferase, luminescence, 20 h | Potency, µM (series often up to 53.6 µM), inactives show at the top dose activity, negative = inhibition, most hits filed as inhibitors | actives 3.5% (n = 310,000);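 note: Gal4-VP16 expression switched on by copper sulfate through the metallothionein promoter; potency is the fitted concentration of half-maximal effect; nearly all actives have a fitted effect of over 50% in size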
DT40 TDP1 CPT = DT40-hTDP1 cell growth loss with CPT | actives 12% (n = 420,000) | chicken DT40 Tdp1-/-;hTDP1 cells + 20 nM CPT, ATP luminescence, 48 h | Potency, µM (doses to about 46.2 µM), for inactives: at the highest dose activity change, negative = growth inhibition, most hits filed as inhibitors | AID 686979; note: potency is the fitted concentration of half-maximal effect; nearly all actives have a fitted effect of over 55% in size
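Chicken DT40 Tdp1-/- cells stably complemented with human TDP1 were seeded at 400 cells/well in medium containing 20 nM camptothecin, exposed to pin-transferred compounds, and grown at 37 °C for at least 48 hr. Viability was read as ATP luminescence.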
RORg inh = ROR gamma (mouse) transcription inhibition. actives 5.4% (n = 310,000). Potency, µM (doses to about 53.6 µM), inactives show at the highest dose activity change, negative = inhibition, most hits filed as inhibitors. Drosophila S2 Gal4-RORgamma UAS-luciferase reporter, 20 h. AID 2551; note: potency is the fitted concentration of half-maximal effect; nearly all actives have a fitted effect of over 60% in size
Target sequence (P51450 whole entry, looked up, the tested form may be a part): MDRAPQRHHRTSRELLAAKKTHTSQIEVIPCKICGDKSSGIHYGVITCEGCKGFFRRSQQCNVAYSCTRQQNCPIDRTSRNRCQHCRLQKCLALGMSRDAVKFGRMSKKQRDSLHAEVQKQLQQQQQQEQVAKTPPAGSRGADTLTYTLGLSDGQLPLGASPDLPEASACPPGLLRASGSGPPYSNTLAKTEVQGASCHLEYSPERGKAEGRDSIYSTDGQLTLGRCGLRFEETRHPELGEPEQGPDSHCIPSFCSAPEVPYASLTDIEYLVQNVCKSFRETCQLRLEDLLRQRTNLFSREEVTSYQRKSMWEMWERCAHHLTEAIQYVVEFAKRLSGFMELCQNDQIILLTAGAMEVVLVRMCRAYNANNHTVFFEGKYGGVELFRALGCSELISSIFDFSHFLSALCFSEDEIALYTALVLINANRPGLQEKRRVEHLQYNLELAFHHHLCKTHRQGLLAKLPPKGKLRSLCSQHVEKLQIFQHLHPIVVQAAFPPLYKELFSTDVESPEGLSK
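Stably transfected Drosophila Schneider cells are the test system, with ROR gamma fused to Gal4 and luciferase under UAS control; luminescence is read after 20 hr of 700 uM copper sulfate induction at ambient temperature.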
TDP1 cell noCPT = qHTS for Inhibitors of human tyrosyl-DNA phosphodiesterase 1 (TDP1): qHTS in cells in absence of CPT. actives 15% (n = 420,000). DT40 Tdp1-/- hTDP1 cells, no CPT, ATP luminescence, 48 h. AID 686978, 2013. Potency, µM (doses to about 46.2 µM), for inactives: at the highest dose activity change, negative = growth inhibition, hits mostly inhibitors; note: potency is the fitted concentration of half-maximal effect; nearly all actives have a fitted effect of over 55% in size
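Growth kinetics read by CellTiter-Glo luminescence after ≥48 hr at 37 °C. Cells: DT40 Tdp1-/- stably carrying human TDP1, 400 per well, compound exposure in the absence of CPT (DMSO vehicle).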
IL1B secr inh = blocks inflammasome-driven IL-1 beta release; THP-1 LPS/ATP IL-1B secretion, AlphaLISA, 16 h; hits give low values; activity change, % at 57.5 µM; actives 4.7% (n = 360,000); in the data active = activity change below about -50%; inconclusive = mostly about -30% to -49%
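Secreted IL-1B measured by AlphaLISA bead assay after 16 h compound exposure of THP-1 cells; compounds (final up to 57.5 uM) added 1 h before LPS (250 ng/mL) and ATP (1.25 mM) stimulation; lower signal means less secretion.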
* = called active by the depositor; ? = inconclusive; nt = no result shown; [ ] = another dose, or the depositor's remark. Unless noted, calls come from the whole dose curve; as a rule, active = well fitted curve in the direction sought with a large enough effect; inconclusive = small, poorly fitted or top-dose-only effect, or another doubt; inactive = no such curve, though single readings can be large; an effect the other way counts as inactive or inconclusive. % is set by controls: 0 for no effect and ±100 for the full control effect.

SMILES	ELG1 repair inh	Gal4-VP16 FLuc	DT40 TDP1 CPT	RORg inh	TDP1 cell noCPT	IL1B secr inh
Cc1nc(NCc2ccccn2)c2c3c(sc2n1)CCCC3	-22.5%	-4.1%	?	12.5%	20.6µM*	-54.0*
O=C(NNC1OC(CO)C(O)C(O)C1O)c1cccc(Br)c1 (stereo not drawn)	2.3%	11.3%[10 µM]	-5.1%	11.2µM*	13.4%	5.0
CC1CCN(C(=S)NC(=O)c2ccco2)CC1	?	6.31µM*	-0.5%	3.98µM*	6.0%	20.2
CN(C)C(CNC(=O)c1cc(S(=O)(=O)N(C)c2ccccc2)ccc1Cl)c1ccccc1 (stereo not drawn)	?	7.2%	5.8µM*	22.9%	6.51µM*	-10.2
CC(C)Cn1c(O)c(/C=C2\C=NN=C2c2ccccc2)sc1=S	?	?	?	?	?	-88.8*
O=C(Cn1c(=O)n2nc(-c3cccc(F)c3)nc2c2ccccc21)N1CCN(c2ccccc2F)CC1	nt	nt	-11.8%	nt	?	nt
CC1CCC/C(=C\Nc2ccc(O)cc2)C1=O (stereo not drawn)	?	-2.8%	20.6µM*	-2.5%	?	?
CN(Cc1ccc(C(C)(C)C)cc1)C(=O)C1CSC2(C)CCC(=O)N12 (stereo not drawn)	?	nt	16.4µM*	nt	?	20.6
CCOc1ccc(/C=C/c2nc(C#N)c(NCCc3ccccc3)o2)cc1	nt	nt	1.3µM*	nt	1.16µM*	nt
COc1ccccc1-c1cc(NCc2ccccc2)ncn1	nt	-1.5%	6.51µM*	12.5%	5.8µM*	nt
COc1ccc(Nc2nc3cc(-c4sccc4C)sc3c(=O)n2C)cc1OC	nt	nt	1.3µM*	nt	1.03µM*	-1.7
CCCCCCCNC(=O)C1(CC2CC(c3ccc(Cl)cc3)=NO2)CCN(C(=O)Cc2ccc(F)cc2)CC1 (stereo not drawn)	?	-12.6%	?	17.1%	?	-24.4
COc1ccc(NC(=O)CSc2nc(-c3ccccc3)c3ccccc3n2)cc1	nt	nt	-12.9%	nt	?	nt
Cc1ccccc1NC(=O)c1c(NC(=O)C(F)(F)F)sc2c1CCCCC2	nt	nt	3.66µM*	nt	2.91µM*	nt
O=C(CN1C(=O)NC2(CCCCC2)C1=O)N1CCN(S(=O)(=O)c2cccc([N+](=O)[O-])c2)CC1	-1.0%	nt	-0.4%	nt	-9.0%	11.0
N#CC1=C(SCc2ccccc2)NC(=O)CC1c1ccco1 (stereo not drawn)	-7.9%	-2.1%	-26.1%	20.3%	-3.5%	-20.6
COc1ccc(/C=C(\NC(=O)c2cccs2)C(=O)Nc2cccc3ccccc23)cc1OC	?	0.2%	?	29.0%	18.4µM*	17.5
CCN(CC(=O)NCc1cccs1)C(=O)c1cccc(S(=O)(=O)Nc2ccc(OC)cc2)c1	10.4%	nt	-21.7%	nt	-16.8%	2.1
COc1cc(C)ccc1S(=O)(=O)NC(=O)C1(C)CCN1C(=O)Cc1ccc(C(C)(C)C)cc1 (stereo not drawn)	nt	nt	0.0%	nt	-0.9%	0.0
C=C(C)C(=O)/C=C/C=C/c1ccccc1	nt	-3.4%	nt	-7.4%	nt	nt
Cc1ccc(S(=O)(=O)N2CCOCC2)cc1C(=O)NCc1ccccc1CN1CCCC1	5.4%	nt	-8.1%	nt	10.2%	0.0
CC(=O)N1CCN(CC(=O)Nc2ccccc2C(=O)NCc2ccc(C)cc2)CC1	-14.9%	4.9%	4.3%	23.6%	?	4.9
Cc1ccc(C)c(NC(=O)c2cc3ccccc3o2)c1	?	3.9%	-1.7%	30.5%	-28.1%	9.2
COc1cccc(-c2cc(CNC(=O)[C@H]3O[C@@H](n4cnc5c(N)ncnc54)[C@H](O)[C@@H]3O)no2)c1	nt	nt	7.9%	nt	4.3%	-14.8
COc1ccc(N2CCN(C(=O)c3cc4c(-c5cccc(OC)c5)nn(C)c4s3)CC2)cc1	?	-30.0%	?	17.7%	14.6µM*	0.0
Cc1ccc(NC(=O)CCn2c(=O)c3cccn3c3ccccc32)c(C)c1	-10.4%	-6.3%	?	34.1%	20.6µM*	0.0
COc1ccccc1C(=O)COC(=O)Cn1nc(C)c([N+](=O)[O-])c1C	11.0%	nt	13.3%	nt	13.0%	15.6
